In PubChem BioAssay one finds composite z-score data, which are given here for 25 compounds.

The structures appear in SMILES notation.

For the assay, the system named is PRMT1 (protein arginine N-methyltransferase 1). Kind of assay: PRMT1 binders on small-molecule microarrays, primary screen, biochemical, small-molecule microarray, 635 nm fluorescence (AID 1088). The settings on record: small-molecule microarray binding, higher = more signal.
As for `C=CCN1Cc2ccccc2C[C@@]2(N=C(c3ccc(OCCCO)cc3)O[C@H]2c2ccccc2)C1=O`, the composite z-score amounted to 1.55. The same measure for `CN(C)CCCCNC(=O)[C@H]1C[C@H]2C(=O)N3CCC[C@H]3C(=O)N2[C@H]1c1ccc(O)cc1`: 0.765.

In turn, `COC1(C)CN(Cc2ccccc2Br)[C@H](/C=C/c2ccccc2)[C@H](Cc2ccccc2)O1` (stereo not given in full) returned a composite z-score of -0.355.

For the compound `COc1cc(OC)c(C(O)C2C=CC3C(=O)N(c4ccccc4)C(=O)C3N2Nc2ccc(C#N)cc2)cc1Br` (stereo not given), the composite z-score was found to be 0.977. The same measure for `O=C(O)[C@]1(Cc2ccccc2)N=C(c2ccc(OCCCO)cc2)O[C@@H]1c1ccccc1`: -1.27. With `O=C1c2ccccc2[C@@]2(Cc3ccccc3N(C3CC3)C2=O)[C@H](c2ccc(CO)cc2)N1C1CCCCC1` the figure was -0.767; with `COCCOC(=O)N1C(=O)[C@@]2(c3cc(C#CCC(C(=O)OC)C(=O)OC)ccc31)[C@H](c1ccc(OCCO)cc1)N1[C@H](c3ccccc3)[C@H](c3ccccc3)OC(=O)[C@H]1[C@@H]2C(=O)N1CCN(c2ncccn2)CC1`, 1.45; with `O=C1O[C@@H](c2ccccc2)[C@@H](c2ccccc2)N2[C@@H](c3ccccc3OCCO)[C@]3(C(=O)Nc4ccc(C#CCCO)cc43)[C@@H](C(=O)N3CCN(c4ncccn4)CC3)[C@H]12`, 1.55. With `COc1cc(CO)cc(I)c1O[C@H]1C=C(C(=O)NCCO)C[C@@H](N(CC2CCCCC2)C(=O)c2ccc(C(F)(F)F)cc2)[C@@H]1O` the figure was 1.23; with `Cc1c(NC(=O)/C(C#N)=C/C=C/c2ccccc2[N+](=O)[O-])c(=O)n(-c2ccccc2)n1C`, 0.454. Regarding `CCC[C@@H]1C[C@@]1(CCC)[C@@H](NP(=O)(c1ccccc1)c1ccccc1)c1ccc(Cl)cc1`, the composite z-score is -0.189. In turn, `C=CCN1C(=O)[C@]2(CC=C)N=C(c3ccc(OCCCO)cc3)O[C@@H]2c2ccccc21` showed a composite z-score of 1.45. The same measure for `O=C1c2ccccc2[C@](Cc2ccccc2I)(C(=O)NCCN2CCOCC2)[C@H](c2ccc(CO)cc2)N1Cc1ccccc1`: 1.52; for `COC(=O)[C@@]1(Cc2ccc(F)cc2)[C@H]2c3cc(C(=O)N4CCCC4)n(CCc4c[nH]c5ccc(OC)cc45)c3C[C@H]2CN1C(=O)c1ccccc1`: -0.508.

The compound `O=C1c2ccccc2[C@](Cc2ccccc2I)(C(=O)NCc2ccccc2)[C@H](c2ccc(CO)cc2)N1C1CCCCC1` came in with a composite z-score of 1.27. The same measure for `COCC(=C=CC[C@H](O)c1cccc(OCCO)c1)C[C@H](O)c1ccccn1`: 1.02.

`CN1C2C=C(CCCO)C(C3C(=O)N(C(N)=O)C(=O)C32)C1c1cccs1` (stereo not given) returned a composite z-score of 0.613. The same measure for `CN(C)CCCNC(=O)[C@@H]1c2ccccc2C(=O)N(Cc2ccc(OC(F)(F)F)cc2)[C@H]1c1ccc(CO)cc1`: 1.54; for `CC(C)(C)OC(=O)CC[C@]1(C(=O)NCCN2CCOCC2)N=C(c2ccc(OCCCO)cc2)O[C@H]1c1ccccc1`: 1.55. With `CC(C)CNC(=O)[C@@H]1c2ccccc2C(=O)N(Cc2cc(F)cc(C(F)(F)F)c2)[C@H]1c1ccc(CO)cc1` the figure was 1.4; with `C=C(/C(=C/C[C@@H](OC(=O)c1ccncc1)c1ccc(OCCO)cc1)c1cc(C(=O)OC)ccc1OC)C(C)C`, 1.48. With `C=C(CCCC)/C(=C/C[C@@H](OC(=O)c1ccncc1)c1cccc(OCCO)c1)c1cnc2ccccc2c1` the figure was 1.57; with `C=CCOC(=O)[C@H]1[C@@H]2C(=O)O[C@@H](c3ccccc3)[C@@H](c3ccccc3)N2[C@@H](c2ccc(OCCOC(=O)[C@H]3C[C@H]4C(=O)N[C@@H](Cc5ccccc5)C(=O)N4[C@H]3c3cccc(OCCO)c3)cc2)[C@]12C(=O)Nc1ccc(I)cc12`, 1.54.

The compound `Cc1ccc(S[C@]2(C(=O)NC3CC3)CC(=O)N(Cc3ccccc3Cl)[C@@H]2c2ccc(CO)cc2I)cc1` showed a composite z-score of 1.54. In turn, `C[C@@H]1ON(c2ccc(C(=O)OC(C)(C)C)cc2)[C@H](c2ccc(Br)cc2)[C@H]1C(=O)N1C(=O)OC[C@H]1Cc1ccccc1` returned a composite z-score of 1.53.
